Measurements published in the supplement of paper PMC4166925.
± gives the standard deviation of the averaged measurements. Whole data set: some 33,000 sequences, median “E-score (dimensionless, -0.5 to 0.5)” near -0.049, cut for the highest 2% near 0.37. The sample holds the highest values, similar sequences and a random draw of the others, so the mix is not that of the screen.

Each sequence was assayed on T1, PmTbr T-box DNA-binding domain (GST fusion) (assay: PBM E-score of 8-mer (E-score (dimensionless, -0.5 to 0.5)); Tbr is Tbrain of the sea star Patiria miniata (Pm) or the sea urchin Strongylocentrotus purpuratus (Sp); higher = stronger binding preference). Details: the construct has about 5 more residues each side.
T1 sequence: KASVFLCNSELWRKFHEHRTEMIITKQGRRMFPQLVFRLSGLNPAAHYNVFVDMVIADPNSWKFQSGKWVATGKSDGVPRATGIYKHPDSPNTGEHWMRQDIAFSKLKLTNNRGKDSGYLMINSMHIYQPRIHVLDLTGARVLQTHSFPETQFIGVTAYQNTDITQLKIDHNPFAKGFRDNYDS
Experimental: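 Universal protein-binding microarray (Agilent AMADID 016060, 60-bp probes with a 35-bp variable region) incubated with 200 nM GST-fused Patiria miniata Tbr T-box DNA-binding domain (residues 272-466) in PBS pH 7.5. Scored for every ungapped 8-mer (given with its reverse complement) by the Universal PBM Analysis Suite as E-score (modified Wilcoxon-Mann-Whitney enrichment, range -0.5 to 0.5; >0.45 counts as bound) and Z-score of median probe intensity. Two replicate arrays (datasets 1 and 2).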
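Further: 200 nM protein in PBS on universal arrays averaged over duplicate arrays.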

Sequence | PBM E-score of 8-mer
CACCCAAG | 0.263 ± 0.023
CTGACAGC | 0.289 ± 0.011
ATAATGCC | -0.174 ± 0.081
AATCACAA | 0.199 ± 0.0027
ATCACCCC | 0.289 ± 0.028
AACAGGTA | 0.126 ± 0.015
GACACCTA | 0.48906 ± 2.8e-05
AGGCGAGC | -0.25 ± 0.068
AGCTATAA | -0.182 ± 0.011
AAGACACC | 0.3306 ± 0.0024
CTGCGAGA | 0.212 ± 0.035
ACCTGGGG | 0.0226 ± 0.0096
ACTGACAA | 0.166 ± 0.009
GAACCTTA | -0.144 ± 0.042
CAGGTGAG | 0.422 ± 0.007
GTGCGATA | 0.4351 ± 0.0025
TCACCCCA | 0.277 ± 0.028
CAAGTGCC | 0.284 ± 0.029
GGATGTTA | -0.00674 ± 0.011
ACGGTGCG | 0.309 ± 0.042
ATACCTGC | 0.0129 ± 0.047
CAACACGC | 0.229 ± 0.019
AAGTGTCA | 0.4726 ± 0.0035
TCACCTCA | 0.437 ± 0.00059
ACACCACT | 0.254 ± 0.012

Sequence | PBM E-score of 8-mer
CCAGGTGC | 0.379 ± 0.014
CCAAGTGA | 0.146 ± 0.01
GGAGTTCA | -0.0635 ± 0.036
GGATACCC | -0.327 ± 0.049
CACCTCAG | 0.42 ± 0.0057
ATTGTTAC | 0.194 ± 0.057
TAAGGTGA | 0.3578 ± 0.00067
CGCTTCAG | -0.0405 ± 0.068
CAACCGTG | 0.216 ± 0.013
TAGGTCGA | -0.111 ± 0.085
CGACACCA | 0.414 ± 0.01
ATCTCACC | 0.409 ± 0.0061
CGTGTCAC | 0.3865 ± 0.0037
ACACATTG | 0.39 ± 0.017
CTCACCAC | 0.209 ± 0.054
AACACGAG | 0.132 ± 0.0066
GGTAACAC | 0.43 ± 0.0044
TGGCTACA | -0.117 ± 0.0015
ACTATGCC | -0.0992 ± 0.096
CACTTCAC | 0.396 ± 0.012
GGGTGTTA | 0.4737 ± 0.00077
GCTTTCTA | -0.0965 ± 0.11
CGCAAAAC | 0.0965 ± 0.0024
AGAGGTGA | 0.352 ± 0.015
CGCGCGAA | 0.3963 ± 0.00041

Sequence | PBM E-score of 8-mer
ATTAGCAA | 0.12 ± 0.092
ACTCTTTC | -0.00346 ± 0.013
AACCCTGA | -0.108 ± 0.0053
GCTAACCC | 0.00156 ± 0.0032
CTGACGAA | 0.0955 ± 0.048
TGTGAACA | 0.4216 ± 0.0014
ATTCCTCG | -0.0674 ± 0.053
CACCTACA | 0.407 ± 0.013
TAACACTA | 0.382 ± 0.0057
CCACCTAA | 0.146 ± 0.058
CTAGTAAG | -0.0596 ± 0.04
CTGTGCTA | 0.0225 ± 0.0027
CACCTCCC | 0.423 ± 0.0044
ACACTTCC | 0.428 ± 0.016
ATGTTACA | 0.0933 ± 0.047
TGCGCTAA | 0.247 ± 0.036
CTCACCGA | 0.00965 ± 0.039
AAGTGACA | 0.458 ± 0.0065
ATCAGAAT | -0.106 ± 0.065
CTCACCTA | 0.4081 ± 0.0035
AAGAGGTC | -0.101 ± 0.02
AACCTCGG | -0.124 ± 0.033
AAATTAGC | 0.24 ± 0.01
GCACCCCC | 0.226 ± 0.047
CGTGTCCC | -0.0561 ± 0.065

Sequence | PBM E-score of 8-mer
CTTAGGAA | -0.24 ± 0.011
CACCTTGG | 0.45511 ± 0.00014
TCGATTCA | 0.0262 ± 0.015
GAGAACCC | -0.0803 ± 0.011
ATTGTCGC | 0.292 ± 0.024
CTAGGCCC | -0.274 ± 0.082
CTGCCACC | 0.265 ± 0.036
CGTGGCAC | 0.233 ± 0.052
ATCGTTGA | -0.173 ± 0.031
ATGCTGCC | -0.293 ± 0.037
GCTCCTGA | -0.206 ± 0.08
GTGTCAGA | 0.3931 ± 0.00061
GGGCCAAA | -0.228 ± 0.029
AGCACCCT | 0.309 ± 0.031
CTTTTAGC | 0.22 ± 0.074
CTGCGACA | 0.172 ± 0.015
CGTGGCAA | 0.122 ± 0.044
ACACGTCT | 0.355 ± 0.021
AGCCACGC | -0.0441 ± 0.025
GGTGACAC | 0.4691 ± 0.0035
AATGTGTC | 0.425 ± 0.0071
AGACCTTG | -0.174 ± 0.013
CACACGGC | 0.0461 ± 0.026
TGATCACA | 0.20944 ± 9.2e-05
AAGCAGTC | -0.167 ± 0.023

Sequence | PBM E-score of 8-mer
CATCACAC | 0.4576 ± 0.0032
CATCTATC | -0.196 ± 0.023
AATGTGAT | 0.258 ± 0.039
ACTCACTA | 0.144 ± 0.02
AGTGCGAG | 0.405 ± 0.021
GCAAAGGA | -0.229 ± 0.021
CACAGTCC | 0.0117 ± 0.032
TATCTACA | -0.0338 ± 0.029
ACGTCGAC | 0.115 ± 0.035
GGGTGGCA | 0.322 ± 0.024
AAAGGTGG | 0.234 ± 0.084
AACACGGC | 0.162 ± 0.017
CATAGCAC | 0.306 ± 0.029
ACTAGCAG | -0.0294 ± 0.074
GAGTGACC | -0.0846 ± 0.0063
CGGCCCTA | -0.249 ± 0.019
GGCGTGAC | 0.386 ± 0.017
AACACCTT | 0.4857 ± 0.0013
GTTGTCGA | 0.241 ± 0.021
ACCCTCAG | 0.0121 ± 0.00031
CATCAAGA | -0.245 ± 0.022
CGCACCAG | 0.2978 ± 0.0014
CGCGACAG | 0.308 ± 0.014
AACACGGT | 0.133 ± 0.049
ACACACCT | 0.445 ± 0.0069

Sequence | PBM E-score of 8-mer
AACACCAG | 0.335 ± 0.022
CAGTTCAC | 0.226 ± 0.023
ACGAGGTC | -0.113 ± 0.027
GGCAACAC | 0.38 ± 0.0047
CTGACATC | -0.0976 ± 0.035
CCGCTATC | 0.177 ± 0.0022
CGCGCGAC | 0.291 ± 0.025
AAGTGTCG | 0.44424 ± 0.0003
ATTCTCAA | 0.115 ± 0.051
GTTTCACA | 0.36 ± 0.027
CTGGTGCC | 0.128 ± 0.018
CTTATGGC | -0.0928 ± 0.041
TGTGTTAA | 0.365 ± 0.029
ACTTGTTG | 0.332 ± 0.018
ATTAAGTA | -0.154 ± 0.096
AGGTGTAC | 0.218 ± 0.043
AGACCTAT | -0.2143 ± 0.00038
GATGCACC | -0.0938 ± 0.034
GTGTGCTA | 0.3066 ± 0.0011
GAACTGGA | -0.175 ± 0.037
ACGCATTC | 0.0134 ± 0.0026
CTCGCGAC | 0.326 ± 0.0051
ACGTGTCG | 0.385 ± 0.022
GAGCTAGA | -0.00238 ± 0.087
AATCGCAT | 0.0479 ± 0.038

Sequence | PBM E-score of 8-mer
CAGATGTC | -0.0861 ± 0.049
GAGGTGAC | 0.4496 ± 0.0027
GGAGATTA | -0.0891 ± 0.063
CGTTGTGA | 0.2 ± 0.0095
ACCTCACC | 0.261 ± 0.028
ATGGTGAG | 0.223 ± 0.0051
GCGTGTTA | 0.336 ± 0.036
CGGTGTGA | 0.451 ± 0.0064
AGTGTGTC | 0.248 ± 0.0093
CAGGAGAC | -0.136 ± 0.017
CGTGAAAA | 0.338 ± 0.026
TGTGAAAA | 0.38 ± 0.057
AGCCCCGC | -0.0835 ± 0.072
ATGTGTGC | 0.219 ± 0.016
GCGACACA | 0.302 ± 0.022
AGATGCCA | -0.00611 ± 0.051
ATTGTCAA | 0.248 ± 0.039
GATGTCAC | 0.304 ± 0.0034
ATAACGCC | 0.237 ± 0.023
CCACTTCG | 0.254 ± 0.028
GGCGCGAA | 0.4607 ± 0.0017
ATGTCAAG | -0.0802 ± 0.059
